Test results taken from PubChem BioAssay (NCATS).
Inconclusive results are not listed. Activity calls are given as the source filed them. Unless noted, the call rests on the fitted dose curve; in most records, active means well fitted curve in either direction with a large enough effect (not every such curve was filed as active); inconclusive means small, poorly fitted or top-dose-only effect, or another doubt; inactive means flat fitted curve, though single readings scatter.

Experiments:
[1] = target: Lysosomal acid glucosylceramidase (Homo sapiens) (UniProt P04062); experiment: Glucocerebrosidase-p2 (AID 348; in the data active means potency below about 10 µM; further: potency means the concentration at half of the fitted maximal effect); settings: purified GBA, blue fluorogenic substrate, 40 min
In short: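 Normal human glucocerebrosidase (0.2 nM) with blue fluorogenic substrate (80 uM final) in citrate/phosphate pH 5.9 with 10mM sodium taurocholate, 0.01% tween-20; 40 min RT, NaOH/glycine stop; fluorescence Ex 365/Em 440; AC50 from a titration from 0.6 nM upwards.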

[2] = AP1 Signaling Pathway (AID 357); settings: ME-180 AP-1-bla reporter, EGF-induced, beta-lactamase ratio, 5 h; at 7.69 µM (top of the series) unless noted;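 further: ME-180 reporter cells stimulated with EGF at its EC50 level; on the % scale 0 is the no-effect control and ±100 the full control effect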
In short: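 In this screen, ME-180 cells in Opti-MEM with 0.5% dialyzed FBS received EC50 EGF and compound titrations for 5 h. AP-1 reporter beta-lactamase was detected via CCF4 ratio, giving AC50 for positive and negative modulators.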

[3] = target: Cytochrome P450 1A2 (Homo sapiens) (UniProt P05177); experiment: p450-cyp1a2 (AID 410; calls by dose curve;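 further: -100% = full effect of reference inhibitor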); settings: recombinant CYP1A2, luciferin-ME demethylation, luminescence; series mostly up to 11.4 µM
In short: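 20nM CYP1A2, 100uM Luciferin-ME (=Km), 100mM KPO4; cpd 10 min RT; +NADPH regen, 60 min RT; stop/detect 20 min; luminescence. Normalized to furafylline 57 uM = full inhibition.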

[4] = Stat Signaling Pathway (AID 446); settings: ME-180 SIE beta-lactamase reporter, IL-6 stimulated, 5 h; at 7.69 µM (top of the series) unless noted;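 further: ME-180 cervical cancer cells given 40 pM IL-6 alongside compound; SIE-controlled beta-lactamase reporter measured as 460/530 nm FRET emission ratio; on the % scale 0 is the no-effect control and ±100 the full control effect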
In short: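 FRET read-out (405 nm excitation, 460/530 nm emission) of a beta-lactamase reporter under a STAT-inducible element in ME-180 cervical carcinoma cells. Cells with compound receive 40 pM IL-6 for 5 h. Values are normalised to AC90 stimulation and AC90 JAK-inhibitor controls.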

[5] = target: Glucocorticoid receptor (Homo sapiens) (UniProt P04150); experiment: GR-EFC Redistribution (AID 451; calls by dose curve; further: potency means the concentration at half of the fitted maximal effect); settings: CHO-K1 GR-EFC translocation, beta-gal luminescence, 2 h
In short: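 Translocation of GR-ED fusion to nuclear EA restores b-gal, read by luminescence after 1 h room-temperature detection. Engineered CHO-K1 biosensor cells, 1,000/well, exposed 2 h at 37 C to titrations up to 46 uM final.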

[6] = target: Mitogen-activated protein kinase 10 (Mus musculus) (UniProt Q61831); experiment: JNK3 AlphaScreen Assay (AID 530); settings: JNK3 lysate, c-Jun phosphorylation; series mostly up to 11.4 µM;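 further: kinase came from lysate of stimulated human HepG2 cells; signal reports phosphorylation of biotinylated GST-cJun 1-79 at Ser73 with 10 µM ATP; on the % scale 0 is the no-effect control and ±100 the full control effect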
In short: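 Kinase buffer: 20 mM Tris-HCl pH 7.6, 10 mM MgCl2, 1 mM DTT, 0.1 mM Na3VO4, 0.01% Tween-20; ATP 10 uM. Substrate biotin-GST-cJun(1-79), enzyme from activated HepG2 lysates. Detection by Ser73 phospho-antibody AlphaScreen.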

[7] = target: 3',5'-cyclic-AMP phosphodiesterase 4B (Homo sapiens) (UniProt Q07343); experiment: qHTS Assay for Inhibitors of PDE-IV (AID 607; active means well fitted activation curve with a large enough effect in the main read-out, with a control signal flat, not every such curve was filed as active; further: % of control where 0% means no effect); settings: HEK293 ACTOne CNG channel cells, membrane potential fluorescence; series mostly up to 22.9 µM
In short: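 Cell-based read-out of cAMP via a modified cyclic nucleotide-gated channel and membrane potential dye (535/590 nm) in HEK293 cells expressing PDE4 endogenously. Compounds tested up to 22.9 uM final; 100 uM RO 20-1724 reference.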

[8] = qHTS Assay for Identification of Small Molecule Agonists for Hypoxia Response Element Signaling Pathway (AID 914; active means well fitted activation curve with a large enough effect in the signal ratio, with a control signal flat, not every such curve was filed as active; the % refers to the signal ratio; further: % of control where 0% means no effect); settings: ME-180 (cervical carcinoma) HRE-bla reporter, beta-lactamase ratio, CoCl2, 17 h; activation: stronger effect = higher value
In short: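 HRE-bla ME-180 cells, overnight plating in Opti-MEM with 0.5% dialyzed FBS; cpd titration + EC50 CoCl2, 17 h, 37 degrees Celsius; CCF4 2.5 h RT; 460/530 nm ratio; AC50.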

[9] = NFAT Signaling Pathway (AID 444); settings: Jurkat NFAT-bla M1, carbachol, beta-lactamase ratio, 5 h; at 7.69 µM (top of the series) unless noted;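 further: carbachol stimulus at about its EC50 of 1 µM final; on the % scale 0 is the no-effect control and ±100 the full control effect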
In short: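 Read-out: CCF4 FRET ratio (460 nm/530 nm) after 1 h RT dye loading, used for %activity and AC50 from titration series. Cells: Jurkat NFAT-β-lactamase/M1 line, treated with compound plus 1 uM carbachol for 5 h, 37 °C.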

[10] = target: Glucocorticoid receptor (Homo sapiens) (UniProt P04150); experiment: GR-GFP Redistribution (AID 450;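 active means compounds whose dose series gives a full or clear partial fitted curve of increased nuclear translocation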; further: potency means the concentration at half of the fitted maximal effect); settings: U2OS GR-GFP nuclear translocation, laser cytometry, 2 h
[11] = target: ATP-dependent 6-phosphofructokinase (Trypanosoma brucei brucei) (UniProt O15648); experiment: qHTS Assay to Find Inhibitors of T. brucei phosphofructokinase: hit validation (AID 492961; active means well fitted curve in the direction sought with a large enough effect; an effect the other way counts as inactive or inconclusive); settings: T. brucei PFK, ADP-Glo luminescence; series mostly up to 51.4 µM
In short: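 In this biochemical qHTS validation, titrated compounds were tested against 1.25 nM PFK with 0.1 mM ATP and 0.5 mM F6P. Percent activity came from controls lacking or containing enzyme.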

[12] = qHTS profiling for inhibitors of Plasmodium falciparum proliferation (AID 504749; active means well fitted curve in the direction sought with a large enough effect; an effect the other way counts as inactive or inconclusive;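 further: 0% = DMSO vehicle and full inhibition = artemisinin control; nearly all actives have a fitted effect of over 60% in size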); settings: P. falciparum in erythrocytes, SYBR Green DNA, 72 h, at 28.7 µM (top of the series)
In short: (§1)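 In a 72 h erythrocytic culture (37 C, humidified, 5% CO2) at 2.5% hematocrit and 0.3% starting parasitemia, compounds were tested; SYBR Green I in detergent lysis buffer stained parasite DNA overnight.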

AS120 = experiment: as above; settings: P. falciparum in erythrocytes, SYBR Green DNA, 72 h; series mostly up to 28.7 µM
In short: as §1

ATS189 = experiment: as above; settings: P. falciparum in erythrocytes, SYBR Green DNA, 72 h; series mostly up to 28.7 µM
In short: as §1

W2 = experiment: as above; settings: P. falciparum in erythrocytes, SYBR Green DNA, 72 h; series mostly up to 28.7 µM
In short: as §1

Glucocorticoid receptor (Homo sapiens), sequence (P04150 whole entry, looked up, the tested form may be a part): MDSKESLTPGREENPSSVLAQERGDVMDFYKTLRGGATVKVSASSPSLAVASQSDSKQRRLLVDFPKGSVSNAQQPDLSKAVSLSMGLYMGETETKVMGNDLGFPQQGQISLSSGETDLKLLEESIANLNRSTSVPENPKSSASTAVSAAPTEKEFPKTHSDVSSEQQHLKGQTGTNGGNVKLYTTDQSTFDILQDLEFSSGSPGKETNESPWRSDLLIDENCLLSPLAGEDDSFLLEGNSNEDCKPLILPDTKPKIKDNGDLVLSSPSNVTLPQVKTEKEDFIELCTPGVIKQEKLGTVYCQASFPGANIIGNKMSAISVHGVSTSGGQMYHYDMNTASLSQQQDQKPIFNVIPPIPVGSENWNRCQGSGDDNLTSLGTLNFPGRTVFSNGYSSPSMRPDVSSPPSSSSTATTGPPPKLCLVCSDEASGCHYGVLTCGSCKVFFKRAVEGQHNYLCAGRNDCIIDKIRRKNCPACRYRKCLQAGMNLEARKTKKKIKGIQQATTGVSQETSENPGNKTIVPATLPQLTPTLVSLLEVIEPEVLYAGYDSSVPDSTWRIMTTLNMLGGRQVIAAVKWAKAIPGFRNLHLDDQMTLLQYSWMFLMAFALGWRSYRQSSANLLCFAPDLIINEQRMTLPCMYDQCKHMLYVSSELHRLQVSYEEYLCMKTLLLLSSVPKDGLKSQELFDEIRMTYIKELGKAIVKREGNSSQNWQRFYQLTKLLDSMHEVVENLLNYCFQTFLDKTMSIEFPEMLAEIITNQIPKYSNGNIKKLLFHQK
Lysosomal acid glucosylceramidase (Homo sapiens), sequence (P04062 whole entry, looked up): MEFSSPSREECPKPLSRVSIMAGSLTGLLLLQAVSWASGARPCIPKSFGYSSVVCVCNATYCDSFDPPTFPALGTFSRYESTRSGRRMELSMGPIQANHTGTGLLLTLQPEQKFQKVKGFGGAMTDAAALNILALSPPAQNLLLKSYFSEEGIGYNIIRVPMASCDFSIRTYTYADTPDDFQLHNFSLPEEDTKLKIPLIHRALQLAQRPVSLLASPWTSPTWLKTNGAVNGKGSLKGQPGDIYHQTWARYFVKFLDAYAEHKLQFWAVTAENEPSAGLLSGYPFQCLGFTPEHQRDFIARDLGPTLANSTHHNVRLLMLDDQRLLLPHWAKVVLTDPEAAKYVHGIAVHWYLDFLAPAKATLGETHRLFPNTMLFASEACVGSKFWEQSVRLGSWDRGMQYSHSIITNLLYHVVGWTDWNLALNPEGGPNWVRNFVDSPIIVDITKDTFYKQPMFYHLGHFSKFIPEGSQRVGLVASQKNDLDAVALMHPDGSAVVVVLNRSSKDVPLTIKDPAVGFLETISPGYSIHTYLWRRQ
3',5'-cyclic-AMP phosphodiesterase 4B (Homo sapiens), sequence (Q07343 whole entry, looked up): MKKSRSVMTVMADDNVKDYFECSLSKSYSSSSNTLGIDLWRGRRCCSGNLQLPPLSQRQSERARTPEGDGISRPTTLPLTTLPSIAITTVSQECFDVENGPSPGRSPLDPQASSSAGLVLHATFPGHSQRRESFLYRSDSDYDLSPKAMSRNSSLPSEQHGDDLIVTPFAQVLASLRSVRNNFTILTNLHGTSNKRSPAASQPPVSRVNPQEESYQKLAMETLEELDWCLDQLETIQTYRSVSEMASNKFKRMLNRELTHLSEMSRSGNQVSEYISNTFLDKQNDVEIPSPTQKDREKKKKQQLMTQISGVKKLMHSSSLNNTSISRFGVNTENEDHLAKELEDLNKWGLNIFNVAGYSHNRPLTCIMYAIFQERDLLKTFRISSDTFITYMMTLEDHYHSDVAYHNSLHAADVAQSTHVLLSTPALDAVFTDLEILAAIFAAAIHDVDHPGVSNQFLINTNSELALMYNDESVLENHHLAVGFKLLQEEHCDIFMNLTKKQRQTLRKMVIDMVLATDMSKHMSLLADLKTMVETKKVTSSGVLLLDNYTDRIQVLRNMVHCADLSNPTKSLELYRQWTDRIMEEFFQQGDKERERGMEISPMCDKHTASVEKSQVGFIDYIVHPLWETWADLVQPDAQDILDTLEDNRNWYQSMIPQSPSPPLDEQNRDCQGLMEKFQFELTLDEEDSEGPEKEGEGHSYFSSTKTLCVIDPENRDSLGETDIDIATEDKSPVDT
ATP-dependent 6-phosphofructokinase (Trypanosoma brucei brucei), sequence (O15648 whole entry, looked up): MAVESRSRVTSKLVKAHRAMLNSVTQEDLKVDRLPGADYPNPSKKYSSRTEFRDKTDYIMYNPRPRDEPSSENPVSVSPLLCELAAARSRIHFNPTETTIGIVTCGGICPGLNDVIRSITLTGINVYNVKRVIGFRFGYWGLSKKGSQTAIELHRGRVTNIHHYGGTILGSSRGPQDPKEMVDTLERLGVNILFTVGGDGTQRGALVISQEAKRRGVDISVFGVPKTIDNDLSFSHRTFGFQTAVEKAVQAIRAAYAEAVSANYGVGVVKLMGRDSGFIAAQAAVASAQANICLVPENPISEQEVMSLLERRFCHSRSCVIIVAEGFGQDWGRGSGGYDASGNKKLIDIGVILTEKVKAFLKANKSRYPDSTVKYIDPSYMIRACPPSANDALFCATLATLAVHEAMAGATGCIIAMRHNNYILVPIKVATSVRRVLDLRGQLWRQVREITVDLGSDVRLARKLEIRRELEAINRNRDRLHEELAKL
Cytochrome P450 1A2 (Homo sapiens), sequence (P05177 whole entry, looked up): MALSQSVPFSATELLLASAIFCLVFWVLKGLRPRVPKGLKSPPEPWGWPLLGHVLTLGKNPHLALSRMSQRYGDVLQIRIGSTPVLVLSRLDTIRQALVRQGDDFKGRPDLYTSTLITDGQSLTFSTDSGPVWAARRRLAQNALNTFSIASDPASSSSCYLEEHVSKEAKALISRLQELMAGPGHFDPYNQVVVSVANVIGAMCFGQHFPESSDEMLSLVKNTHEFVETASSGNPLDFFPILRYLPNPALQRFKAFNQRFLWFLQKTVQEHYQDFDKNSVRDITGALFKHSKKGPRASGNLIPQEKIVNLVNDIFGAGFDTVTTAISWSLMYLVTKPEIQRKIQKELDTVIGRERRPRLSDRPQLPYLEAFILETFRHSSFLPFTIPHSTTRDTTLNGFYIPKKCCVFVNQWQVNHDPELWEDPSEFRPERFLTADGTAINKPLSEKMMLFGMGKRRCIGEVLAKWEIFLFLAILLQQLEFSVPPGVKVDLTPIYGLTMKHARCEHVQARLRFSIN

NC(=O)C[C@H](N)C(N)=O
inactive: Potency [1] > 11.4 µM | activity change, negative = inhibition [2] -1.63% | Potency [3] | activity, negative = inhibition [4] 2.81% | Potency [5] > 9.22 µM | Potency [6] | Potency [7] | activation [8] 9.57%

OC(Cc1cccnc1)(c1ccccc1)c1ccccc1
inactive: Potency [1] > 11.4 µM | activity change, negative = inhibition [2] 5.37% | activity change, negative = inhibition [9] -25.6% | activity, negative = inhibition [4] -5.74% | Potency [10] > 46 µM | Potency [5] > 9.22 µM | Potency [6]

Cc1onc(-c2c(F)cccc2Cl)c1C(=O)N[C@@H]1C(=O)N2[C@H]1SC(C)(C)[C@H]2C(=O)O
inactive: Potency [1] > 11.4 µM | activity change, negative = inhibition [2] -24% | activity change, negative = inhibition [9] 13.8% | activity, negative = inhibition [4] 5.59% | Potency [10] > 46 µM | Potency [5] > 9.22 µM | Potency [6] | Potency [7] | outcome [11] | activity, negative = inhibition ([12]; parasite line A) 1.43% | activity, negative = inhibition ([12]; parasite line B) 6.57% | Potency (AS120) | Potency (ATS189) | Potency (W2)
